From PubChem BioAssay (EPA / NIEHS) come the findings set out here.

Molecules are shown by their SMILES. Some structures have more than one record in an assay (separate samples or runs), and their calls can disagree. Activity calls are given as the source filed them. Rule for the calls: active = hit-call score of the fitted dose curve at least 0.9, where 1 is the maximum; inactive = score below 0.9.

Read-out in the test: Interferon-gamma inducible Protein 10 (IP10), CXCL10 (gene 3627)
The test is described as follows: BSK_hDFCGF_IP10: BioMAP Diversity Plus: hDFCGF Assay for Interferon-gamma inducible Protein 10 (IP10) Biomarker Activity (AID 2283053). To be noted: primary human foreskin fibroblasts; actives raise or lower the signal. The protocol: BSK_hDFCGF is a cell-based, multiplexed-readout assay that uses foreskin fibroblast, a human skin primary cell, with measurements taken at 24 hours after chemical dosing in a 96-well plate.BSK_hDFCGF_IP10 is an assay component measured in the BSK_hDFCGF assay. It measures IP-10 antibody related to regulation of gene expression using ELISA technology.Data from the assay component BSK_hDFCGF_IP10 was analyzed into 1 assay endpoint. This assay endpoint, BSK_hDFCGF_IP10, was analyzed with bidirectional fitting relative to DMSO as the negative control and baseline of activity. Using a type of binding reporter, gain or loss-of-signal activity can be used to understand changes in the signaling as they relate to the gene CXCL10. Furthermore, this assay endpoint can be referred to as a primary readout, because this assay has produced multiple assay endpoints where this one serves a signaling function. To generalize the intended target to other relatable targets, this assay endpoint is annotated to the cytokine intended target family, where the subfamily is chemotactic factor.
The levels of cell surface (or secreted, indicated by the prefix "s") biomarker endpoints were measured by ELISA. Overt cytotoxicity to cells in confluent adherent cultures (all systems other than the BT system) was assessed by measuring total protein levels using sulforhodamine B (SRB) staining in parallel cultures at the time of biomarker measurements, indicated as SRB endpoints. For proliferation assays for adherent cell types, individual cell types are cultured at sub-confluence and relative cell numbers quantified by SRB staining at time points optimized for each system (48 h: 3C and CASM3C systems; 72 h: BT and HDF3CGF systems; 96 h: SAg system). SRB was performed by staining cells with 0.1% SRB after fixation with 10% TCA and reading wells at 560 nm.Viability and proliferation of PBMC (T cells) was quantified by Alamar Blue reduction for the SAg and BT systems. For PBMC viability (referred to as PBMC Cytotoxicity within the assay endpoint names), cells were plated (75,000/well in a 96-well plate) and then chemical samples added for 1 h before addition of activators, SEB and TSST-1 (20 ng/mL final concentration each). Cells were incubated for 90 h. Then, Alamar Blue (20 uL/well) (Invitrogen, Cat DAL1100) was added for 6 h, and the plates were read with a fluorescence microplate reader at 546/580 nm (excitation/emission). For PBMC proliferation, cells were plated and activated as above but incubated for only 16 h prior to addition of Alamar Blue. Plates were read after 6 h.
As to `O=S(=O)(O)CCC(F)(F)C(F)(F)C(F)(F)C(F)(F)C(F)(F)C(F)(F)F`, the result was inactive.
With `CC(C)CC(C)O` (stereo not given), the outcome was inactive.
Same read-out and setting: the value for `CCOC(N)=O` was “inactive”; that for `CCCCCCCC1CCC(=O)O1` (stereo not given) was “inactive”.
For `FC(F)(F)C(F)(F)C(F)(F)C(F)(F)C(F)(F)C(F)(F)I`, the outcome was inactive and the concentration at half-maximal activity (AC50) is 30 µM (active).
In the case of `CCN(CC)C(=S)SSC(=S)N(CC)CC`, the AC50 is 1.67 µM (active).
Consider `CCCCN1C(=O)[C@@H]([C@H](O)C2CCCCC2)NC(=O)C12CCN(Cc1ccc(Oc3ccc(C(=O)O)cc3)cc1)CC2`, for which the AC50 is 31.2 µM (active).
For the molecule `CC1(C)C(=O)N(Cl)C(=O)N1Cl`, the outcome was inactive.
Same read-out and setting: the value for `FC(F)C(F)(F)COCC1CO1` (stereo not given) was “inactive”; that for `OCc1ccccc1` was “inactive”; that for `FC(F)=C(F)C(F)(F)C(F)(F)C(F)(F)C(F)(F)C(F)(F)C(F)(F)F` was “inactive”.
Turning to `O=C(NO)C1(NS(=O)(=O)c2ccc(Oc3ccc(F)cc3)cc2)CCOCC1`, the result was inactive.
Turning to `c1ccc2ncccc2c1`, the outcome was inactive.
As to `CCCCCCCCCCCCCCCCOS(=O)(=O)O`, the AC50 was 6.13 µM (active).
Consider `OCC(CO)(CO)CO`, for which the outcome was inactive.
Take `NC(=O)N1c2ccccc2C=Cc2ccccc21`: the outcome was inactive.
Take `CCCc1ccccc1`: the outcome was inactive.
Turning to `Cc1ccc(S(=O)(=O)NC(=O)NN2CCCCCC2)cc1`, the outcome was inactive.
Consider `OC[C@H]1O[C@@](CO)(O[C@H]2O[C@H](CO)[C@@H](O)[C@H](O)[C@H]2O)[C@@H](O)[C@@H]1O`, for which the outcome was inactive.
On the same count and under the same terms, the value for `CCCCCCOC(=O)CC(CC(=O)OCCCCCC)(OC(=O)CCC)C(=O)OCCCCCC` was “inactive”.
Consider `OCCC(F)(F)C(F)(F)C(F)(F)C(F)(F)F`, for which the result was inactive.
In the case of `OC[C@H]1O[C@@H]2O[C@H]3[C@H](O)[C@@H](O)[C@@H](O[C@H]4[C@H](O)[C@@H](O)[C@@H](O[C@H]5[C@H](O)[C@@H](O)[C@@H](O[C@H]6[C@H](O)[C@@H](O)[C@@H](O[C@H]7[C@H](O)[C@@H](O)[C@@H](O[C@H]1[C@H](O)[C@H]2O)O[C@@H]7CO)O[C@@H]6CO)O[C@@H]5CO)O[C@@H]4CO)O[C@@H]3CO`, the result was inactive.
As for `C[C@]12C=CC(=O)C=C1CC[C@H]1[C@@H]3C[C@@H](O)[C@](O)(C(=O)CO)[C@@]3(C)C[C@H](O)[C@@]12F`, the outcome was inactive.
As for `O=S(=O)(O)c1ccc(N=Nc2c(O)ccc3cc(S(=O)(=O)O)ccc23)cc1`, the result was inactive.
Turning to `CCCCCOC(C)=O`, the result was inactive.
For the molecule `CC[C@H](C)C(=O)O[C@H]1C[C@H](O)C=C2C=C[C@H](C)[C@H](CC[C@@H](O)C[C@@H](O)CC(=O)O)[C@H]21`, the result was inactive.
As for `CCCCCCCCN(C)C`, the outcome was inactive.
Same read-out and setting: the value for `CC(C)CCCCCCOC(=O)C1CCCCC1C(=O)OCCCCCCC(C)C` (stereo not given) was “inactive”; that for `Cn1c(=O)c2[nH]cnc2n(C)c1=O` was “inactive”; that for `O=c1[nH]cnc2c1ncn2[C@H]1CC[C@@H](CO)O1` was “inactive”.
As to `O=C(O)[C@H](O)[C@@H](O)C(=O)O`, the result was inactive.
As to `C[C@@H](Oc1ccc(CNC(=O)c2cccnc2Oc2ccc3c(c2)OCO3)c(F)c1)C(=O)O`, the result was inactive.
In the case of `CCCC(CCC)C(=O)O`, the result was inactive.
Same read-out and setting: the value for `FC(F)(F)COC(OCC(F)(F)F)OCC(F)(F)F` was “inactive”.
As to `CC(C)c1nnc2ccc(-c3ocnc3-c3cc(F)ccc3F)cn12`, the concentration at half-maximal activity (AC50) was 0.628 µM (active).
`CCCCC(CC)C(=O)OCCOCCOCCOC(=O)C(CC)CCCC` (stereo not given): the outcome was inactive.
With `OCCOCCOCCO`, the outcome was inactive.
With `O=C(O)c1cccc(C(=O)O)c1`, the outcome was inactive.
On to `Nc1ccn([C@@H]2O[C@H](CO)[C@@H](O)[C@@H]2O)c(=O)n1`, for which the result was inactive.
